Bioassay records (PubChem BioAssay)
M1 ag – agonists of human M1 muscarinic receptor; P11229; CHO-K1 hM1, Fluo-8 calcium fluorescence, agonist mode; 0% DMSO, 100% acetylcholine EC100; activation, % at 3 µM; 360,000 tested, 0.33% active; AID 588814;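 active = activation above the run's mean compound activation plus 3 SD, cut at about 16% in these data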;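 also: peak over basal fluorescence ratio within a 140 s kinetic read after compound addition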
Target sequence (P11229 whole entry, looked up): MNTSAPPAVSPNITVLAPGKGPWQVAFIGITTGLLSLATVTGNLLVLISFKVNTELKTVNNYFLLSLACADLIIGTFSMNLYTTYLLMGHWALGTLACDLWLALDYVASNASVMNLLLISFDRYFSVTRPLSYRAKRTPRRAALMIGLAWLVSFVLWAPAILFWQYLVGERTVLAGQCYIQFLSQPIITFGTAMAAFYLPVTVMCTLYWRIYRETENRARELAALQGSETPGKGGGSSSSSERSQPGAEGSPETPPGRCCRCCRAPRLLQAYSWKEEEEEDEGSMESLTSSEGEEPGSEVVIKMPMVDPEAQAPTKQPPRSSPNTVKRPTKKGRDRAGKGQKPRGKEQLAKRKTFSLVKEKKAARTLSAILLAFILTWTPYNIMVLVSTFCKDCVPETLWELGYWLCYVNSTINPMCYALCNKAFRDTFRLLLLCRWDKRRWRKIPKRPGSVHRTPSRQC
CHO-K1 Ca PAM – M1 PAM counterscreen hit in parental CHO-K1 cells; ATP EC20, Fluo-8 calcium fluorescence; 0% at ATP EC20, 100% at ATP max; activation, % at 3 µM; 360,000 tested, 0.02% active;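 active = activation above the run cutoff, the mean activation of all test compounds plus 3 SD, cut at about 40% in these data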;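 also: peak over basal fluorescence ratio in a 140 s read after ATP addition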
M1 ag parental – nonselective activator or artifact in parental CHO-K1 cells; 360,000 tested, 0.48% active; AID 602248; Fluo-8 calcium fluorescence; scaled to maximal ATP response, vehicle zero; activation, % at 3 µM; in the data active = activation above about 15%;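 also: untransfected CHO-K1 host cells lacking M1 receptor as counterscreen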
CHRM1 PAM – positive allosteric modulators of human M1 muscarinic receptor; AID 588819; CHO-K1 hM1, Fluo-8 calcium fluorescence, ACh EC20; 0% = ACh EC20, 100% = maximal ACh; P11229; 360,000 tested, 0.088% active; activation, % at 3 µM; in the data active = activation above about 19%, passing the limit was not always enough
CHRM1 antagonist – human CHRM1 antagonism; P11229; CHO-K1 hM1, Fluo-8 calcium fluorescence, ACh EC80 antagonist; inhibition, % at 3 µM; 360,000 tested, 1.3% active; AID 588852;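 active = percent inhibition above its own plate's cutoff, namely the mean of that plate's compound wells plus 3 SD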;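 also: peak over basal fluorescence ratio during 140 s after agonist addition; 0% = ACh EC80 plus DMSO and 100% = DMSO alone without agonist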
CHO-K1 Ca antag – counter-screen for M1 antagonists: effect in parental CHO-K1 cells; ATP-induced calcium, Fluo-8 fluorescence; inhibition, % at 3 µM; 360,000 tested, 0.6% active; AID 602250;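 active = inhibition above a per-plate cutoff, the plate's mean sample inhibition plus 3 SD, cut at about 24% in these data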;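 also: 0% = DMSO plus EC80 ATP and 100% = DMSO alone without ATP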
* marks the source's active call; other numbers are inactive results. A selection: hits, their analogues and other compounds. The true share with any hit is near 2.3%.

SMILES | M1 ag | CHO-K1 Ca PAM | M1 ag parental | CHRM1 PAM | CHRM1 antagonist | CHO-K1 Ca antag
CC(C)CCNC(=O)Cn1c(=O)oc2cc(S(=O)(=O)N3CCc4ccccc43)ccc21 | -12 | -11 | 0 | -23 | 31* | 19
Cc1ccccc1NC(=O)c1cccc(S(=O)(=O)N2CCCCC2)c1 | -1 | 1 | 1 | 1 | -8 | -14
O=C(COC(=O)CCN1C(=O)C2CC=CCC2C1=O)Nc1ccc(Cl)cc1F (centres undefined) | -3 | -7 | 0 | 4 | 0 | -12
CCCC(O)(CCN1CCCCC1)c1ccc(OCC)cc1 (centres undefined) | -12 | -5 | 1 | -16 | 16 | 5
NC(=O)CSc1oc(-c2ccco2)nc1S(=O)(=O)c1ccc(F)cc1 | -3 | 4 | 1 | 1 | 1 | -4
c1ccc(Nc2ncnc3sccc23)cc1 | -5 | 25 | 3 | 14 | -10 | -20
N#Cc1ccsc1NC(=O)CCN1CCN(C(c2ccccc2)c2ccccc2)CC1 | -11 | 3 | 0 | -23 | 30* | -26
CCC1(c2ccc(F)cc2)NC(=O)N(CC(=O)NCC(=O)Nc2cccc(C)c2C)C1=O (centres undefined) | 11 | 7 | 0 | 6 | 9 | 9
COCCNc1nc(NCc2cccs2)nc2ccsc12 | 93* | -18 | 85* | -33 | 91* | 64*
CC1(C)CC(=O)c2c(O)cc(OCC(=O)N3CCN(c4ccccc4)CC3)cc2O1 | -3 | 2 | 2 | -4 | 2 | -4
OCC1(Cc2ccccc2)CCCN(Cc2ccc(-c3ccco3)cc2)C1 (centres undefined) | -8 | 11 | 4 | -24 | 44* | -11
O=C(NCCN1CCN(S(=O)(=O)c2ccc(F)cc2)CC1)C(=O)NCc1ccccc1 | -4 | 0 | 3 | 2 | -2 | 24*
Cc1ccc2c(c1)NC(=O)C(CC(=O)NCCCN1CCCC1)O2 (centres undefined) | -13 | 4 | 3 | 1 | 0 | 9
O=[N+]([O-])c1cccc(COc2ccc(CN3CCCC3)cc2)c1 | -8 | 13 | 2 | -30 | 59* | -12
Cc1cc(C)c(C)c(S(=O)(=O)NCc2cccnc2)c1C | 0 | 12 | 4 | 6 | -4 | -33
CCOC(=O)N1CCC(N2CCN(S(=O)(=O)c3ccc(Cl)cc3)CC2)CC1 | 39* | 22 | 2 | -15 | -1 | -4
c1ccc(CNc2nc(NCCc3ccncc3)c3sccc3n2)cc1 | 99* | -14 | 93* | -31 | 91* | 99*
S=C(NCc1ccccc1)Nc1ccc(Cl)cc1 | -6 | -4 | 12 | -23 | 17 | 22
OC(CN1CCN(C(c2ccccc2)c2ccccc2)CC1)c1ccc(Br)cc1 (centres undefined) | -10 | 0 | 0 | -22 | 38* | -5
CCOc1ccc(NC(=S)NCc2ccco2)cc1 | -8 | 16 | 17* | -6 | 11 | 14
COc1ccc(S(=O)(=O)n2c(N)nc3ccccc32)cc1 | -10 | -9 | 1 | -34 | 100* | 0
COc1ccc(NC(=O)Nc2cccc3c2O[C@@H](CN(C)S(=O)(=O)c2cn(C)cn2)[C@@H](C)CN([C@H](C)CO)C3=O)cc1 | -7 | 14 | 1 | 21 | 4 | -14
CCSc1nnc(NC(=O)c2ccccc2C)s1 | -6 | 13 | 1 | -12 | 53* | -7
O=C(O)c1cc([N+](=O)[O-])ccc1NCCCc1ccccc1 | 18* | 2 | 1 | -2 | -24 | 7
CCN(CC)CCNC(=O)c1cc(S(=O)(=O)N2CCc3ccccc32)cn1C | -7 | 13 | 6 | -14 | 24 | 15
SMILES | M1 ag | CHO-K1 Ca PAM | M1 ag parental | CHRM1 PAM | CHRM1 antagonist | CHO-K1 Ca antag
Cc1cc(SCC(=O)OCC(=O)N(CCC#N)c2ccccc2)nc2ccccc12 | -5 | 12 | 2 | -2 | -1 | -5
COc1ccc(N/N=C(\C#N)C(=N)N2CCCCC2)cc1 | -3 | 13 | 0 | 4 | -9 | -3
Cc1cc(=O)n2nc(N3CCCC(C(=O)N4CCOCC4)C3)sc2n1 (centres undefined) | -2 | 18 | 1 | 10 | -14 | -11
CC1(C)CC(=O)C2=C(C1)NC(SCC(=O)Nc1ccccc1)=C(C#N)C21CCCCC1 | -2 | 19 | 0 | 2 | -19 | -10
Cc1cccc(N2CCN(C(=O)c3ccc(NS(=O)(=O)c4c(C)noc4C)cc3)CC2)c1C | -3 | 7 | 0 | 1 | -2 | 2
CN(C)c1ccc(/C=N/n2c(-c3ccccc3Br)n[nH]c2=S)cc1 | -6 | 13 | 2 | -25 | 32* | -4
COc1ccc(NC(=O)c2cccc(NC3=NC4CS(=O)(=O)CC4S3)c2)cc1Cl (centres undefined) | -4 | -9 | 1 | 3 | 4 | 12
COc1ccc(C(=O)Nc2cccc(S(=O)(=O)N3CCCC3)c2)cc1S(=O)(=O)N1CCOCC1 | -7 | -8 | 0 | -24 | 43* | -9
CC[N+](C)(C)CCN(Cc1ccc(Cl)cc1)c1ccccn1 | 15 | -5 | 0 | -13 | 80* | -2
COc1cc(C)c(Cl)c(C)c1S(=O)(=O)NCc1cccnc1 | -2 | -7 | 0 | -1 | 14 | 27*
Cc1occc(=O)c1OC(=O)Nc1ccc(Cl)c(Cl)c1 | 2 | 6 | 12 | -15 | 26 | 29*
Cc1ccc(NC2=NCC(Cc3ccc(Br)cc3)S2)cc1 (centres undefined) | -9 | 29 | 10 | -26 | 38* | -8
NS(=O)(=O)c1ccc(NC(=O)CSc2nc3c(cnn3-c3ccccn3)c(=O)[nH]2)cc1 | -4 | -11 | 0 | -3 | 2 | 5
C[N+]1(CC(=O)OCCCc2ccccc2)CCCCC1 | -8 | 4 | 1 | -11 | 19 | -12
COc1ccc(C(=O)NC(=S)NNC(=O)c2ccccc2C)cc1 | 85* | -31 | 85* | -22 | 19 | 24*
COc1cccc2cc(C(=O)NCc3ccccc3Cl)c(=O)oc12 | -1 | 11 | 15* | 9 | -8 | 6
CCn1c(-c2ccc(-c3ccccc3)cc2)c[nH]c1=S | -6 | -6 | 0 | -20 | 48* | 13
Cc1ccc(C(=O)NC(=S)NNC(=O)c2ccc([N+](=O)[O-])cc2)cc1 | 2 | 16 | 0 | 9 | 5 | -9
NC(=O)c1ccccc1NC(=O)c1ccccc1Cl | -3 | -22 | 0 | 5 | -7 | 8
CN(CCCCOc1ccc(F)cc1)Cc1ccccc1 | -7 | 15 | 1 | -12 | 12 | -14
